The list shows a part of the results. Activity calls are given as the source filed them. Rule as the data show it: active = inhibition above about 23%; inactive = the rest.
Test: IEC-6 intestinal cell killing – luminescence, triplicate, cytotoxicity control for KLF5 inhibitor project (AID 1905);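 also: cells exposed to compounds for 48 hours before viability read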
Conditions: IEC-6 rat intestinal cells, viability luminescence; at 4 µM; hits give high values

SMILES	inhibition
O=c1cc(-c2ccccc2)[nH]c2cc(F)ccc12	59.3% (active)
COc1ccccc1C1C2=C(COC2=O)Nc2cc3c(cc21)OCO3 (configuration not stated)	82.9% (active)
CCNC(=O)CCc1nc(-c2ccc(C(C)(C)C)cc2)no1	-2.69% (inactive)
COc1ccccc1N1CCN(C(=O)c2cc(=O)c3cc(C)cc(C)c3o2)CC1	58.2% (active)
CN(c1ccc2nc3ccccc3c(=O)n2n1)C1CCCCC1	9.18% (inactive)
CCOC(=O)c1sc(NC(=O)c2sc(C)nc2C)nc1C	2.65% (inactive)
CCOC(=O)CSC1=C(C#N)C(c2sccc2C)CC(=O)N1 (configuration not stated)	57.3% (active)
COc1cccc(/C=N/Nc2ncc(C(F)(F)F)cc2Cl)c1O	0.75% (inactive)
CC(=O)c1ccc(Oc2cc(C)nc(-n3nc(C)cc3C)n2)cc1	57.9% (active)
CCOc1ccccc1NC(=O)Cn1nnc(C(=O)NCc2cccs2)c1N	58.1% (active)
CCOc1cc(C(=O)N2CCc3cc(OC)c(OC)cc3C2)ccc1OC(F)F	59.4% (active)
Cc1ccc(/C=N/NC(=O)COc2ccccc2-c2ccccc2)cc1	74.2% (active)
Cc1ccc2[nH]c(=O)c(CN(CCCN(C)C)C(=O)Nc3cccc(Cl)c3)cc2c1	6.49% (inactive)
CSc1nc(N(C)NC(=O)c2cccc(C)c2)c2ccccc2n1	73.4% (active)
Cn1nccc1C(=O)NC1CCCc2c1cnn2-c1ccc(F)cc1F (configuration not stated)	13.8% (inactive)
CN(CCO)c1ccc(/C=N/Nc2nncc3ccccc23)cc1	-0.69% (inactive)
CCn1c(SCC(=O)Nc2nccs2)nnc1-c1ccncc1	8.72% (inactive)

From PubChem BioAssay
